The list is not random: actives were taken first. Their share in the collection is about 3%.
Tau fibril ThT – tau fibrillization inhibition (ThT binding) | P10636 | recombinant tau K18 P301L, heparin-induced fibrillization, ThT fluorescence | Potency, µM (titrated, usually from 57.4 µM), for inactives: at the top dose activity, negative = inhibition, most hits filed as inhibitors | actives 2.1% (n = 270,000); note: potency is the fitted concentration of half-maximal effect; nearly all actives have a fitted effect of over 55% in size
Target sequence (P10636 561-689 P618L limits assumed): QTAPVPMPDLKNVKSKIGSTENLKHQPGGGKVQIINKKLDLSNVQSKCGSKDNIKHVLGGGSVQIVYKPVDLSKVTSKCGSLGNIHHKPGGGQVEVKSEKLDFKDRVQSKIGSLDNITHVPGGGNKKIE
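In this qHTS, human K18 P301L tau is incubated with compound and heparin for 6 hr at 37 C, and Thioflavin T fluorescence then reports fibril load.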
JMJD2E inh – JMJD2E (human) inhibition; B2RXH2; JMJD2E catalytic domain, FDH-coupled NADH fluorescence (FDH is formaldehyde dehydrogenase); Potency, µM (series often up to 57.1 µM), for inactives: at the highest dose activity change, negative = inhibition, most hits filed as inhibitors; actives 1.6% (n = 230,000); AID 2147; active = well fitted inhibition curve with a large enough effect, not every such curve was filed as active; inconclusive = small, poorly fitted or top-dose-only effect, or another doubt; inactive = no such curve, though single readings can be large or run the other way;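 note: potency is the fitted concentration of half-maximal effect; 0% = wells with enzyme and -100% = buffer wells without enzyme; nearly all actives have a fitted effect of over 50% in size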
Target sequence (B2RXH2 1-337 limits assumed): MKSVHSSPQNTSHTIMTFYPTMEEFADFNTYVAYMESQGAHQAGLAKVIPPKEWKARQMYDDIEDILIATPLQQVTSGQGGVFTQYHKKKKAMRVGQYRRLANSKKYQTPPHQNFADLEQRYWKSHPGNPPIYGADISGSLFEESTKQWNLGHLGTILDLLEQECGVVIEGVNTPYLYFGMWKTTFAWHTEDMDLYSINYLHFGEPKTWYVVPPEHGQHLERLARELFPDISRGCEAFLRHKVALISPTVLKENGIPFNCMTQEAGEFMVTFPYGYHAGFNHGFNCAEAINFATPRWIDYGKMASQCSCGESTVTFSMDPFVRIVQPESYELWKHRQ
FBPA coupling cs – inhibits coupling enzyme system, counter-screen for aldolase hits. coupling enzyme system counterscreen, AmpLite Red fluorescence. actives 0.67% (n = 290,000). activity change, negative = inhibition, % at 58.2 µM, hits read low. AID 2472; in the data active = activity change below about -30%
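First, compound is pin-transferred into glyceraldehyde-3-phosphate coupling-enzyme reagent at 57.5 uM final and held 10 min at RT. Next, substrate, coupling system and AmpLite Red are added. After 20 min RT, fluorescence (525/598 nm) is read.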
Tau fluor counter – counter-screen for tau fibril formation inhibitors. tau K18 P301L Alexa594 fluorescence, heparin fibrillization. Potency, µM (titrated, usually from 57.7 µM), for inactives: at the highest dose activity change, negative = decrease. actives 0.93% (n = 280,000). AID 1463; note: potency is the fitted concentration of half-maximal effect; nearly all actives have a fitted effect of over 55% in size
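Human tau K18 P301L (15 uM unlabeled, 0.24 uM Alexa 594-labeled) in 100 mM sodium acetate pH 7 with 20 uM heparin, 6 hr at 37 C. ThT 30 uM added, 1 hr ambient; Alexa 594 FP and total fluorescence read at 555/632 nm.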
Tau fibril FP – tau fibrillization inhibition (FP) | K18 P301L tau heparin fibrillization, Alexa594 FP, 6 h | Potency, µM (top dose mostly 57.7 µM), for the others: top-dose activity, negative = inhibition, actives largely listed as inhibitors | actives 0.39% (n = 280,000) | P10636; note: potency is the fitted concentration of half-maximal effect; nearly all actives have a fitted effect of over 55% in size
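K18 P301L tau (15 uM unlabeled/0.24 uM Alexa 594-labeled, final) + compound + heparin 20 uM final; 100 mM NaOAc pH 7; 6 hr 37 C; ThT 30 uM final added, 1 hr RT; FP ex 555/em 632 nm.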
* marks the source's active call; other numbers are inactive results; ? = inconclusive; . = no result given; [ ] = dose if it differs, or a comment. Unless noted, calls come from the whole dose curve; as a rule, active = well fitted curve in the direction sought with a large enough effect; inconclusive = small, poorly fitted or top-dose-only effect, or another doubt; inactive = no such curve, though single readings can be large; an effect the other way counts as inactive or inconclusive. Unless noted, % is set by controls: 0 for no effect and ±100 for the full control effect.

SMILES | Tau fibril ThT | JMJD2E inh | FBPA coupling cs | Tau fluor counter | Tau fibril FP
NN1C(=O)/C(=C\c2ccco2)SC1=S | 31.6µM* | ? | -26.1 | ? | ?
CCC1Cc2c(nc(N)c3c(N)nc(N4CCCCC4)c(C#N)c23)O1 (configuration not stated) | ? | ? | -19.6 | 15.8µM*[quencher] | 14.9%
Cc1ccc(/C=C/c2nc3ccccc3c(=O)[nH]2)cc1 | -13.2% | ? | 0.7 | -16.8% | -4.5%
COc1cc(/C=N/n2c(-c3ccc4c(c3)NC(=O)CO4)csc2=Nc2cccc(C)c2)ccc1O | 4.6% | 5.2% | 3.9 | 4.2% | 12.4%
CC(C)(C)OC(=O)N1C=CCC1CN1C(=O)COCC1=O (configuration not stated) | . | . | 3.2 | . | .
CCOc1cccc(/C=C2\NC(=S)N(c3ccccc3)C2=O)c1O | 14.1µM* | 5.5% | -8.8 | ? | 5.5%
O=C(CC1CCS(=O)(=O)C1)Nc1ccc[nH]c1=O (configuration not stated) | -2.3% | -0.9% | -52.2* | 7.6% | 8.4%
O=C(O)CC/C(=C\c1ccccc1[N+](=O)[O-])c1nc2ccccc2s1 | -13.2% | 4.6% | 10.3 | -5.6% | 5.8%
Cc1ccc2nc(/C(C#N)=C/c3ccc(-c4ccc(F)cc4F)o3)[nH]c2c1 | -8.8% | . | . | -18.1% | -5.5%
C=CCOc1c(Br)cc(CNc2ccc(NC(=O)C(C)C)c(OC)c2)cc1OCC | ? | -2.7% | -49.7* | ? | -2.6%
COc1ccc(C2=Nn3c(nnc3-c3cccc(OC)c3)SC2)cc1 | . | . | 2.8 | . | .
COC(=O)c1sc(-c2ccccc2)cc1NC(=O)Nc1ccc(F)cc1 | -4.4% | . | . | ? | 17.8µM*
Cc1cc(C(=O)N2CCN(c3cccc(C)c3C)CC2)c2c(C)nn(-c3ccccc3)c2n1 | -17.1% | . | . | -16.2% | -3.8%
C=CCn1c(SCC(=O)NCc2ccccc2)nnc1-c1ccccc1O | -9.4% | -2.5% | -0.2 | -5.2% | -6.4%
N#C/C(=N/Nc1ccc(OC(F)(F)F)cc1)C(N)=S | 6.31µM* | -3.9% | 3.0 | ? | 3.9%
N#CC1=C(N)SC(N)=C(C#N)C1c1ccnc2ccccc12 | 28.2µM* | ? | -26.3 | -25.1% | ?
Cc1ccc(C)c(N2CCN(C(=O)Cn3cnc4sc(C)c(S(=O)(=O)N5CCN(c6ncccn6)CC5)c4c3=O)CC2)c1 | -13.0% | . | . | -19.0% | -1.7%
N#CC1=C(N)Oc2n[nH]c(-c3cccs3)c2C1c1cccs1 (configuration not stated) | 28.2µM* | -9.1% | -12.0 | ? | -15.4%
CN(C)c1ccc(C=Nc2ccccc2)cc1 | 3.8% | ? | -1.3 | -3.6% | 1.2%
COc1cc(/C=N/NC(=O)c2cccc([N+](=O)[O-])c2)cc(OC)c1O | ? | 3.6% | -0.5 | -18.9% | 4.2%
CC(C)C[C@H](NC(=O)[C@H](CO)NC(=O)[C@H](C)NC(=O)[C@H](CCCN=C(N)N)NC(=O)[C@H](CCCN=C(N)N)NC(=O)[C@@H](N)CC(C)C)C(=O)NCC(=O)O | . | . | 1.2 | . | .
COc1ccc2nc(SCC(=O)Nc3c(C)cccc3C)[nH]c2c1 | 0.9% | 4.7% | -0.4 | -7.8% | 2.3%
Cc1ccc(NS(=O)(=O)c2cc(C(=O)O)ccc2Cl)c(C)c1 | 4.4% | -0.9% | 13.0 | -2.0% | -3.8%
CCN(CC)CCCN1C=C2C(=O)C(C)(OC(=O)CCC(=O)OC)C(=O)C=C2C=C1C1CC1 (configuration not stated) | -9.9%[11.5 µM] | ? | -39.0* | -6.8%[11.6 µM] | -11.1%[11.6 µM]
COc1cc(/C=N/NC(=O)c2cncc(Br)c2)cc([N+](=O)[O-])c1O | 12.6µM* | 7.94µM* | 6.4 | -26.5% | 1.1%
SMILES | Tau fibril ThT | JMJD2E inh | FBPA coupling cs | Tau fluor counter | Tau fibril FP
CCCCCc1cc(=O)oc2c(C(CCN3CCCC3)c3cc(OC)c(OC)c(OC)c3)c(OC)cc(OC)c12 (configuration not stated) | ? | 22.4µM* | 1.2 | 4.6% | -0.1%
CN(C)c1ccc(/C=C/C=C2/SC(=S)N(c3ccccc3)C2=O)cc1 | 2.51µM* | 9.4% | -8.9 | 0.708µM*[fluorescent] | -5.7%
CN1C(=O)Cc2cc(S(=O)(=O)NCc3ccc(Cl)cc3)ccc21 | 6.6% | . | . | 10.6% | 1.6%
O=C(/C=C/c1ccc(S(=O)(=O)N2CCOCC2)cc1)NC(=S)Nc1ccc(N2CCOCC2)cc1 | 25.1µM* | 5.4% | 1.6 | ? | 6.8%
Cc1cc([N+](=O)[O-])nn1CCCC(=O)Nc1cc(Oc2ccc(F)cc2)cc([N+](=O)[O-])c1 | -4.9% | 4.0% | -1.8 | -3.1% | 3.3%
CN(C(=O)c1ccccc1)C1c2c(ccc3ccccc23)OCC1CO (configuration not stated) | . | . | 0.1 | . | .
COCCNC(=S)Nc1ccc2nsnc2c1 | -11.9% | ? | -43.0* | -7.8% | -8.4%
O=C(NCc1ccc2c(c1)OCO2)c1ccc2c(c1)N(Cc1ccccc1F)C(=O)c1ccccc1S2=O (configuration not stated) | 9.1% | . | . | -21.5% | -18.9%
O=C(Nc1nc(=S)ss1)c1ccc(Cl)cc1Cl | 31.6µM* | -7.4% | 3.4 | -9.9% | ?
Cc1ccccc1-c1nc(CN2CCC(C(=O)NC(C)C)CC2)c(C)o1 | 5.4% | . | . | -1.9% | 2.3%
C/C(=C\C=C(C#N)C#N)c1cc(C#N)c(N)o1 | 12.6µM* | ? | -7.5 | -15.4% | -10.0%
O=[N+]([O-])c1cc(Cl)ccc1Sc1cccc2cccnc12 | -14.6% | -1.5% | -22.8 | -24.9% | 12.7%
CCOc1ccc(/C=C2\SC(=S)N(C(C(=O)O)c3ccccc3)C2=O)cc1OC (configuration not stated) | ? | -3.2% | -0.5 | -3.2% | 0.6%
CCCCc1ccc(-n2nc3cc(C)c(NC(=O)Cc4ccccc4)cc3n2)cc1 | 31.6µM* | . | . | 39.8µM*[quencher] | ?
Cc1ccccc1S(=O)(=O)NC1OC(=O)C(Cl)=C1Cl (configuration not stated) | 28.2µM* | -8.6% | -0.7 | -21.6% | 28.2µM*
CCOc1ccc(/C=C2/SC(=O)NC2=S)cc1 | 3.16µM* | -5.5% | 6.2 | ? | -4.3%
CCOc1ccc(NC(=S)Nc2ccc3nsnc3c2)cc1 | 2.51µM* | 3.2% | -28.0 | 14.1µM*[quencher] | ?
COc1ccccc1Nc1c2c(nc3ccc(NC(=O)c4ccc(N(C)C)cc4)cc13)CCCC2 | 15.8µM* | . | . | 11.2µM*[quencher] | -0.5%
COc1ccc2c(c1)CCc1sc(NC(=O)c3ccc(Cl)cc3)nc1-2 | 11.2µM* | . | . | 8.91µM*[quencher] | ?
CCOC(=O)c1ccc(NS(=O)(=O)c2ccc3[nH]c4c(c3c2)CCCCC4)cc1 | -6.9% | . | . | 6.31µM*[quencher] | ?
Nc1ccccc1N=c1ssnc1Cl | 22.4µM* | ? | -2.1 | -29.5% | ?
O=C(N/N=C/c1cccc([N+](=O)[O-])c1)c1cccs1 | ? | -0.6% | -7.8 | -20.9% | 3.0%
O=C(NCc1ccco1)Nc1ccc2nsnc2c1 | ? | ? | -37.6* | -6.0% | -2.9%
CC(=O)c1cccc(NC(=S)Nc2ccn(Cc3cccc4ccccc34)n2)c1 | -5.3% | -15.1% | 2.9 | -27.4% | ?
Cc1cccc2sc(NC(=O)C3CCN(S(=O)(=O)c4cc([N+](=O)[O-])ccc4Cl)CC3)nc12 | ? | 12.6µM* | -2.0 | ? | 10.5%
